{"source": "ChEMBL document CHEMBL3988442", "about": "“University of Dundee, Small-Polar-MMV Screening Library” (2021)", "note": "The campaign covered roughly 48,000 compounds. About 13,000 (27%) showed an effect of 50% or more. The list shows a part of the results."}
{"tested_on": "Wolbachia pipientis", "assay": "Anti-Wolbachia Cell-Based Screen", "format": "functional", "set-up": "scale not given: in the data most compounds retested in dose-response had high values", "conditions": "5 µM", "units": {"Percent Effect": "%"}}
{"smiles": "Cc1ccccc1-n1ccc2nc(N3CCCC3)ncc2c1=O", "Percent Effect": -4.338}
{"smiles": "CN(Cc1nnnn1C1CC1)c1cccc2ccccc12", "Percent Effect": -12.9}
{"smiles": "COCCNC(=O)[C@@]12CCO[C@@H]1CCN(Cc1scnc1C)C2.O=C(O)C(F)(F)F", "Percent Effect": 6.926}
{"smiles": "Cc1nc(CNC(=O)CCN2CCN(c3ccccn3)CC2)oc1C", "Percent Effect": -3.101}
{"smiles": "COc1cccc(C(=O)N2C[C@@H](CN(C)CCO)[C@@H](CO)C2)c1C", "Percent Effect": -4.304}
{"smiles": "CNc1cncc(C2CCCN2C(=O)c2ccc3c(c2)CCC3)n1", "note": "(stereo not given)", "Percent Effect": 112.1}
{"smiles": "CC(=O)NCCNC(=O)c1sccc1Br", "Percent Effect": 4.913}
{"smiles": "Cc1ccc2oc([C@H]3CCN(Cc4ccccc4)C3)nc2c1", "Percent Effect": -4.088}
{"smiles": "CN(Cc1cn2c(n1)CN(Cc1ccc(F)cc1)CC2)Cc1ccco1.O=C(O)C(F)(F)F.O=C(O)C(F)(F)F", "Percent Effect": 12.2}
{"smiles": "CC(C)c1nccn1CCCNC(=O)c1ccc(-c2cncnc2)nc1", "Percent Effect": -0.1776}
{"smiles": "Cc1cccc(C(=O)NCCNCC2CNc3ccnn3C2)c1", "note": "(stereo not given)", "Percent Effect": -9.397}
{"smiles": "O=C(Cc1ccc2c(c1)CCCC2)NCCc1ccccn1", "Percent Effect": 0.3571}
{"smiles": "Cc1nc(N(C)C)cc(C2(C)CCNCC2)n1", "Percent Effect": 111}
{"smiles": "CCc1cc(C(F)(F)F)c2c(C)nn(CC(=O)O)c2n1", "Percent Effect": -1.783}
{"smiles": "Cc1nc(CCCNC(=O)c2c(F)cc(F)cc2F)n[nH]1", "Percent Effect": 108.5}
{"smiles": "Cc1ccc(CC(=O)N2Cc3nccn3CC(CN(C)C)C2)cc1.O=C(O)C(F)(F)F", "note": "(stereo not given)", "Percent Effect": 14}
{"smiles": "N#Cc1cc(N2CCC(CS(N)(=O)=O)CC2)nc2ccccc12", "Percent Effect": -7.143}
{"smiles": "CCCN(Cc1nccn1C)C(=O)c1cnn[nH]1", "Percent Effect": -16.97}
{"smiles": "N#Cc1cn[nH]c1NCc1cc(I)cc(I)c1O", "Percent Effect": 96}
{"smiles": "CS(=O)(=O)c1ccc(OCCNCc2c(F)cccc2F)cc1", "Percent Effect": -4.502}
{"smiles": "CCN1CCCCC1C(=O)N1CCc2onc(-c3ccc(Cl)cc3)c2C1", "note": "(stereo not given)", "Percent Effect": 6.805}
{"smiles": "CN(C)[C@H]1COC[C@@H]2CN(Cc3ccc4c(c3)OCO4)C[C@@H]21.O=C(O)C(F)(F)F.O=C(O)C(F)(F)F", "Percent Effect": -0.2221}
{"smiles": "CC(C)n1nc(CN2CCCC2=O)c2c1CN(C(=O)c1ccno1)C2", "Percent Effect": 92.04}
{"smiles": "COc1ncnc(N(C)C)c1NC(=O)Cc1cc(F)ccc1F", "Percent Effect": -32.31}
{"smiles": "CCOc1ccc(C#N)cc1NCC(=O)NC1(C#N)CCCC1", "Percent Effect": 87.98}
{"smiles": "CCn1nc(C)c(CCNC(=O)c2cccc(NCC(=O)O)c2)c1C", "Percent Effect": -5.115}
{"smiles": "CC(C)CCN(C)C(=O)c1cc(CN2CCC(O)CC2)on1", "Percent Effect": -4.489}
{"smiles": "CN(C)CCN(Cc1ccc(C(F)(F)F)cc1)C(=O)c1cc[nH]n1", "Percent Effect": -18.8}
{"smiles": "Cc1nc2c(c(N3CC=CC3)n1)CCN(c1ncccc1C(N)=O)CC2", "Percent Effect": -4.106}
{"smiles": "CN1CC(=O)N(C2CCNCC2)Cc2c(NC3CCC3)ncnc21", "Percent Effect": 106.1}
{"smiles": "Cc1nn(C)c(Cl)c1C1CCCN1CCc1ccccn1", "note": "(stereo not given)", "Percent Effect": 5.429}
{"smiles": "CCc1ccc(CN(C/C=C/c2ccccc2)CCOC)nc1", "Percent Effect": -1.399}
{"smiles": "COc1cc(N2CCC3(C2)CN(c2cccnc2)C(=O)CN3C)ncn1", "note": "(stereo not given)", "Percent Effect": -13.12}
{"smiles": "N#Cc1ccc(OCC(=O)N2CCCC(n3cccn3)C2)cc1", "note": "(stereo not given)", "Percent Effect": -1.98}
{"smiles": "CC(C)Nc1nc2c(s1)C(=O)CN(C(=O)NCc1ccccc1)C2", "Percent Effect": 95.64}
{"smiles": "COc1cccc2c1ccn2CC(=O)N[C@@H](CCSC)C(=O)O", "Percent Effect": 11.73}
{"smiles": "Cc1ncnc2c1CCN(CC1CCOC1)CC2.O=C(O)C(F)(F)F", "note": "(stereo not given)", "Percent Effect": 17.43}
{"smiles": "CCCn1cc(C(=O)N2CCCC2(C)c2nc(C)cc(N)n2)cn1", "note": "(stereo not given)", "Percent Effect": 145.7}
{"smiles": "CC(=O)NCC(=O)N1CCN(C)c2ncccc2C1", "Percent Effect": -12.03}
{"smiles": "Cc1nc(CN2CCCCC2CCc2cccs2)co1", "note": "(stereo not given)", "Percent Effect": 96.55}
{"smiles": "c1ccc(CN2CCC(Cc3noc(C4CC4)n3)CC2)cc1", "Percent Effect": 27.3}
{"smiles": "CN(C)C[C@]12COC[C@H]1CN(Cc1ccc3c(c1)OCO3)C2.O=C(O)C(F)(F)F.O=C(O)C(F)(F)F", "Percent Effect": 103.2}
{"smiles": "Cc1ncc(C(=O)NCCNC(=O)c2ccccc2)s1", "Percent Effect": 117.1}
{"smiles": "COCCOc1ccccc1NC(C)C(=O)NC(=O)NC(C)(C)C", "note": "(stereo not given)", "Percent Effect": 2.141}
{"smiles": "CC(C)CCNC(=O)c1ccc(-c2ccco2)[nH]c1=O", "Percent Effect": 11.73}
{"smiles": "COc1ccc(CN(C(=O)C2CCCO2)c2ccncc2)cc1", "note": "(stereo not given)", "Percent Effect": -15.48}
{"smiles": "Cc1ccc(NC2CCN(C(=O)c3ccc(F)c(C)c3)CC2)nn1", "Percent Effect": 89.48}
{"smiles": "CNC(=O)C1CCCCN1C(=O)Cc1csc(-c2ccc(C)o2)n1", "note": "(stereo not given)", "Percent Effect": 7.331}
{"smiles": "O=C(Cc1ccccc1F)N1CCCCC1c1ccn2ccnc2n1", "note": "(stereo not given)", "Percent Effect": 125}
{"smiles": "COc1cccc(NC(=O)N2CC[C@@H]3CN(C)S(=O)(=O)[C@@H]3CC2)c1", "Percent Effect": 108.6}
{"smiles": "CC(C)n1ccc(C(=O)N2CCCC(n3cncn3)C2)n1", "note": "(stereo not given)", "Percent Effect": 105.9}
{"smiles": "COc1ccccc1C(=O)N1CC(=O)N(C2CCCCC2)CC(O)C1", "note": "(stereo not given)", "Percent Effect": 104.3}
{"smiles": "Cc1[nH]ccc1C(=O)N1CCC(c2nnc(Cn3cccn3)n2C)CC1", "Percent Effect": -8.959}
{"smiles": "CCOc1ccc(CC(=O)N(CCC(=O)OC)CC2CCCO2)cc1", "note": "(stereo not given)", "Percent Effect": 5.007}
{"smiles": "N#Cc1ccc(C(=O)N2CCC(c3ncc[nH]3)CC2)cn1", "Percent Effect": 118.6}
{"smiles": "CSC1(CNC(=O)c2cccc(-n3cccn3)c2)CCOCC1", "Percent Effect": 126.6}
{"smiles": "CCNc1ccnc(NC2CCN(C(=O)c3ccc(C)cc3)CC2)n1", "Percent Effect": 10.68}
{"smiles": "COc1ccc(OCc2nccc(-c3cc(C(=O)O)ccn3)n2)cc1", "Percent Effect": -32.77}
{"smiles": "CCOCC(=O)NCCc1ccc(I)s1", "Percent Effect": -15.02}
{"smiles": "COc1ccc(S(=O)(=O)NCC(O)c2sccc2C)cc1Cl", "note": "(stereo not given)", "Percent Effect": 7.194}
{"smiles": "CCCN(C(=O)c1cnccn1)c1nc2c(s1)CCc1c-2cnn1C", "Percent Effect": 84.76}
{"smiles": "Cc1ccnc(NC(=O)c2ccc(Cl)o2)c1", "Percent Effect": -0.2777}
{"smiles": "CCN1CC2(CC1=O)CN(C(=O)NC)CCN(S(C)(=O)=O)C2", "note": "(stereo not given)", "Percent Effect": 1.458}
{"smiles": "COc1nn(C)c2c1CCCN(C(=O)c1cscn1)C2", "Percent Effect": 93.39}
{"smiles": "c1ccc(Oc2nccc3occc23)c(CN2CCCCC2)c1", "Percent Effect": -8.744}
{"smiles": "Cc1ccsc1[C@@H]1CCN(C(=O)Cc2ccc(O)cc2)C[C@H]1O", "Percent Effect": -5.599}
{"smiles": "O=C(O)C(F)(F)F.O=S(=O)(C1CC1)N1CCC2(CCCN(c3ncccn3)C2)C1", "note": "(stereo not given)", "Percent Effect": 97.03}
{"smiles": "Cc1cc(Cl)ccc1NCc1cnn(C2CCS(=O)(=O)C2)c1", "note": "(stereo not given)", "Percent Effect": 23.97}
{"smiles": "CCCN1CCC(Cc2nc(CN3CCN(C)CC3)no2)CC1", "Percent Effect": -14.74}
{"smiles": "COCC1CC2(CCN(C(=O)c3cncc(C)c3)CC2)CO1.O=C(O)C(F)(F)F", "note": "(stereo not given)", "Percent Effect": 8.897}
